# Assay outcomes deposited in PubChem by Sanford-Burnham Center for Chemical Genomics.
# An excerpt weighted towards active compounds, which were near 3.1% of everything screened.
# KKLEB tox: CF airway cell cytotoxicity counter-screen; AID 602141; activity change (cytotoxicity), % at 5 µM; 360,000 compounds, 0.36% hits; KKLEB CF airway cells viability, ATPlite luminescence, overnight; stronger effect = lower value; cells stimulated with P. aeruginosa culture filtrate;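 active = corrected activity change at or below -50% at 5 µM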
# TRAIL sens C8: sensitizes caspase-8 expressing cells to TRAIL | inhibition (viability loss, TRAIL sensitization), % at 10 µM | NB7+C8 cells + TRAIL, ATPlite viability luminescence | AID 624354 | 360,000 compounds, 1% hits;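 active = compounds causing at least 50% loss of cell viability in the single-dose screen, relative to plate controls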
# PPC-1+TRAIL kill: compounds killing PPC-1 cancer cells with TRAIL present (potentiator screen, no TRAIL-free arm); PPC-1 cells + TRAIL, ATPLite viability luminescence; cell killing (% activity), % at 4 µM or 5 µM; 220,000 compounds, 0.41% hits; AID 1443;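 active = cell killing above 50% in the first pass at 4 µM, then a duplicate retest at 5 µM averaging 50% or more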;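 also: plate controls were cells with TRAIL plus DMSO for no effect and medium-only wells lacking cells for full effect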
# CF NFkB inh: inhibitors of cystic fibrosis induced NF-kB; KKLEB NF-kB-GFP reporter, PAF-induced, GFP fluorescence overnight; inhibition, % at 5 µM; 360,000 compounds, 0.86% hits;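 active = at least 50% inhibition at 5 µM, scaled per plate between neutral and stimulator controls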;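 also: PAF is a Pseudomonas aeruginosa culture filtrate used as stimulus; plate controls were PAF-stimulated DMSO wells for no effect and unstimulated DMSO wells for full effect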
# Peg3 promoter: Peg3 promoter activity inhibition. HeLa PEG-Prom luciferase reporter, luminescence, overnight. inhibition, % at 20 µM. 360,000 compounds, 1.7% hits;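 active = inhibition of at least 50% at 20 µM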
# HIF-2a inh: blocks HIF-2a reporter activity; inhibition, % at 18.8 µM; 360,000 compounds, 0.72% hits; 786-0 RCC cells HIF-2a reporter, luciferase luminescence, overnight;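 active = inhibition of the luminescence signal of 40% or more relative to plate controls, in a single-dose primary screen at 18.75 µM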
# * hit, by the source's call; nt = no result shown.
SMILES,KKLEB tox,TRAIL sens C8,PPC-1+TRAIL kill,CF NFkB inh,Peg3 promoter,HIF-2a inh
CC(=O)NC1=C(N2CC2C)C(=O)C(NC(C)=O)=C(N2CC2C)C1=O (stereo not given),-3,-3,nt,18,6,4
CC(=O)OC1CC(OC2C(O)CC(OC3C(O)CC(OC4CCC5(C)C(CCC6C5CC(O)C5(C)C(C7=CC(=O)OC7)CCC65O)C4)OC3C)OC2C)OC(C)C1OC1OC(CO)C(O)C(O)C1O (stereo not given),-48,67*,nt,86*,95*,87*
COc1ccc(-n2nnnc2C(c2cc3ccccc3o2)N2CCC(n3c(=O)[nH]c4ccccc43)CC2)cc1 (stereo not given),-15,66*,nt,11,92*,-5
CC12CCC(O)CC1CCC1C2CCC2(C)C(C3=CC(=O)OC3)C(O)CC12O (stereo not given),-49,58*,nt,71*,94*,16
CC(=O)C1(c2ccccc2)CCN(C(=O)C2CCC(=O)N(CCc3cccc(F)c3)C2)CC1 (stereo not given),-2,7,nt,2,3,-4
CNC(=O)Oc1ccc(-c2cn3cc(C)ccc3n2)cc1,-38,93*,88*,-2,37,39
Cc1nc2ncnn2c(C)c1CCC(=O)N1CCC2(CC1)OCCO2,8,-3,12,5,5,7
CC1Oc2cc3c(-c4c(O)cc(O)c5c(O)c6c(cc45)OC(C)C(C)C6=O)c(O)cc(O)c3c(O)c2C(=O)C1C (stereo not given),-56*,49,13,67*,70*,-8
CN(C)c1ccc(C=C2C(=O)NC(=O)NC2=O)cc1,13,4,nt,-6,12,5
CC(O)C1C=CC=CC(=O)OC2CC3OC4C5OC5(C)C(O)CC4(COC(=O)C(O)C(C)CCO1)C2(C)C31CO1 (stereo not given),-13,62*,nt,83*,105*,66*
COC(=O)c1ccc(NC(=O)CSc2nc3ccc(N4C(=O)C5C6C=CC(C6)C5C4=O)cc3s2)cc1 (stereo not given),-1,41,38,-7,105*,-93
CC(=O)C1CCC2C3CCC4CC(O)CCC4(C)C3CCC12C (stereo not given),18,-8,nt,-10,10,13
O=C1NC(=O)C(CCc2ccncc2)(Cc2cccc(Cl)c2Cl)C(=O)N1c1ccc(Br)cc1 (stereo not given),-22,-3,0,28,57*,24
CCCN(CCC)C1Cc2cc(OC)c(OC)cc2C1,-22,1,nt,19,-22,4
CC(C)(C)n1nnnc1C(C1CC1)N1CCC(n2c(=O)[nH]c3ccccc32)CC1 (stereo not given),2,8,nt,-3,23,-2
COC(=O)C1=C(c2ccc(C(C)=O)cc2)C[C@@H]2CC[C@H]1N2C(=O)NCc1ccc(F)cc1,-9,4,nt,-12,6,8
CN1C(=O)/C(=C/c2ccc(Cl)s2)C(=O)NC1=S,-11,11,nt,66*,55*,20
CCCNC(=O)c1c(N)n(Cc2ccc3c(c2)OCO3)c2nc3ccccc3nc12,-64*,0,14,51*,41,11
C=CCN1C(=O)/C(=C/c2ccc(Br)s2)C(=O)NC1=S,-5,-10,nt,6,10,14
CO[C@H]1C=C2CCN(C)[C@H]2C2c3cc4c(cc3C(=O)O[C@@H]21)OCO4 (stereo not given in full),3,-2,nt,-4,-17,5
CNc1ccc2nc3ccccc3[n+](C)c2c1,5,41,nt,-61,39,-11
CCCCCCCSc1cc(OC)c(CCN(C)C)cc1OC,-5,25,16,5,104*,6
N#Cc1cn(C2OC(CO)C(O)C2O)c2ncnc(N)c12 (stereo not given),-34,31,nt,96*,96*,31
Nc1ccc2c(c1)oc1ccccc12,5,-5,10,-18,-147,-227
CC12C(C(=O)O)C1(c1ccccc1)C2C(=O)O (stereo not given),5,-3,nt,3,-4,-2
SMILES,KKLEB tox,TRAIL sens C8,PPC-1+TRAIL kill,CF NFkB inh,Peg3 promoter,HIF-2a inh
COC(=O)C1CN(C#N)N(c2ccc(Cl)cc2)C12c1ccccc1-c1ccccc12 (stereo not given),-102*,91*,17,97*,109*,90*
COC1=CC(=O)O[C@@H](/C=C/c2ccccc2)C1,-6,1,nt,-2,-53,-56
O=C1NC(=O)C(=Cc2cccc(OCCOc3ccccc3)c2)C(=O)N1,-6,-15,nt,-4,-135,-56
O=[N+]([O-])c1ccc(Cl)c([N+](=O)[O-])c1,-17,81*,nt,58*,58*,7
CN1CCN(c2nc(N)c(Br)c(Cl)n2)CC1,8,0,0,-12,-22,-24
COc1ccc(C(c2nnnn2Cc2ccccc2)N2CCC(n3c(=O)[nH]c4ccccc43)CC2)cc1 (stereo not given),-96*,-5,nt,85*,74*,-25
CCCCCCC(C)(C)c1ccc([C@@H]2C[C@H](O)CC[C@H]2CCCO)c(O)c1,-10,4,nt,-5,83*,15
CCOC(=O)C1(c2ccccc2)CCN(CCC(=O)Nc2ccc(OC)cc2)CC1,-12,-7,nt,5,0,10
CCN(CC)c1ccc(C=C2C(=O)NC(=S)NC2=O)cc1,-13,22,6,66*,104*,68*
O=C1NC(=O)N(Cc2ccc(F)cc2)C(=O)/C1=C/c1cccs1,12,16,nt,30,42,20
CC(=O)OC1CC2OC3C=C(C)CCC3(C)C1(C)C21CO1 (stereo not given),-19,58*,nt,93*,108*,72*
O=C1NCN(c2ccccc2)C12CCN(C(c1ccnc3ccccc13)c1nnnn1-c1ccc3c(c1)OCCO3)CC2 (stereo not given),-7,-3,nt,12,41,5
Cc1ccsc1/C=C1\C(=O)NC(=S)N(C)C1=O,6,24,nt,31,90*,26
CN1C[C@@H]2C[C@@H](c3cccn3-c3ccccn3)N3CCC[C@@]23C1=O,3,-27,-1,-21,-13,14
Clc1ccc(C(c2ccc(Cl)cc2)n2cc[n+](CC(OCc3ccc(Cl)cc3Cl)c3ccc(Cl)cc3Cl)c2)cc1 (stereo not given),8,94*,nt,56*,102*,97*
O=C(NCCN1CCC2(CC1)C(=O)NCN2c1cccc(F)c1)c1ccc2ccccc2c1,nt,12,nt,nt,nt,-43
Cc1cccc(C)c1-n1nnnc1C(C1CC1)N1CCC(n2c(=O)[nH]c3ccccc32)CC1 (stereo not given),11,-1,nt,-34,51*,-7
COc1ccc(OC(=O)N(C)C[C@H]2OCc3cnnn3CCCC(=O)N([C@H](C)CO)C[C@H]2C)cc1,1,8,nt,7,9,7
